For test [1], the target named is Guanine nucleotide-binding protein G(i) subunit alpha-1 (Homo sapiens) (UniProt P63096). The experiment in a line: qHTS Assay for Inhibitors of RGS12 GoLoco Motif Activity (Green Fluorophore) (AID 879).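 Note: negative values mean loss of peptide binding seen as reduced polarization.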 Conditions: Galphai1/FITC-RGS12 GoLoco peptide, fluorescence polarization; series mostly up to 57.1 µM. The method in brief:
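Fluorescence polarization assay: 50 nM Gαi1 with 10 nM FITC-labeled RGS12 GoLoco peptide in 10 mM Tris pH 7.5, 150 mM NaCl, 0.1 mM GDP, 0.05% NP40, 10 min at room temperature with compound.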
For orientation: In qHTS, concentration-response curves come from the screen itself.

Test [2] is described as follows: qHTS Assay for Identification of Small Molecule Antagonists for Thrombopoietin (TPO) Signaling Pathway (AID 918). Note: potency is the fitted concentration of half-maximal effect; nearly all actives have a fitted effect of over 60% in size. The note with it: TPO-dependent cell signaling reporter, antagonist mode. The method in brief: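 Murine Ba/F3 cells stably expressing human TPO receptor and a Glycoprotein IIb promoter–luciferase reporter were IL-3-starved overnight, treated with compounds plus TPO (26 pM final, its EC50) for 24 hrs at 37 C, then read by luminescence.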

Test [3] addresses Muscarinic acetylcholine receptor M1 (Rattus norvegicus) (UniProt P08482). The experiment in a line: qHTS Assay for Antagonists of Acetylcholine Muscarinic M1 Receptor: Measurement of IP-One Response (AID 944). Note: nearly all actives have a fitted effect of over 75% in size. Conditions: CHO-M1 cells, IP-One HTRF, antagonist mode; series mostly up to 46.1 µM. The method in brief:
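CHO cells expressing rat M1 receptor, recovered overnight, were pre-incubated 10 min with compound, then stimulated 30 min with carbachol at EC80 (200 nM) in LiCl-containing buffer, pH 7.4. IP1 accumulation was read by HTRF (620/665 nm).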

Test [4] concerns the target Pyruvate kinase (Leishmania mexicana) (UniProt Q27686). In words: qHTS Validation Assay for Inhibitors of Leishmania Mexicana Pyruvate Kinase (AID 945). The note with it: purified L. mexicana pyruvate kinase, enzyme activity, E451W mutant enzyme; series mostly up to 57.5 µM. The method in brief:
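Mutant LmPYK (E451W), 0.2 nM, plus 0.5 mM PEP and 0.1 mM ADP in 50 mM imidazole pH 7.2 containing 0.01% Tween 20 and 0.05% BSA. Incubated 1 h at room temperature; luminescence via PKLight, normalized to DMSO.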

The target of test [5] is Cytochrome P450 2C9 (Homo sapiens) (UniProt P11712). In words: qHTS Assay for Inhibitors and Substrates of Cytochrome P450 2C9 (AID 883). Note: nearly all actives have a fitted effect of over 60% in size. Conditions: recombinant CYP2C9, luciferin-H luminescence, 60 min; series mostly up to 57.1 µM. The method in brief:
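Turnover of Luciferin-H (100uM, KM) by 10nM human CYP2C9 was measured over 60 min at 37C with NADPH regeneration; inhibitors and some substrates reduce luminescence. Data normalized to sulphaphenazole 57uM.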

In test [6] the target is Cytochrome P450 2D6 (Homo sapiens) (UniProt P10635). In words: qHTS Assay for Inhibitors and Substrates of Cytochrome P450 2D6 (AID 891).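 For activity change, negative = inhibition: luciferin methyl ether substrate demethylated by CYP2D6 with NADPH regeneration.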 Note: nearly all actives have a fitted effect of over 60% in size. Note: potency is the fitted concentration of half-maximal effect. The note with it: recombinant CYP2D6, luciferin-ME EGE luminescence; series mostly up to 57.1 µM. Put shortly: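 Human CYP2D6 (5 nM) with 30 uM Luciferin-ME EGE (at Km) in 100 mM KPO4, compound preincubated 10 min, then NADPH regeneration system for 60 min at room temperature. Luciferin read by luminescence; normalized to 1.43 uM quinidine.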

For test [7], the target named is Cytochrome P450 2C19 (Homo sapiens) (UniProt P33261). The experiment in a line: qHTS Assay for Inhibitors and Substrates of Cytochrome P450 2C19 (AID 899). Note: nearly all actives have a fitted effect of over 60% in size. Conditions: recombinant CYP2C19, luciferin-H EGE luminescence; series mostly up to 57.1 µM. Put shortly:
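Reactions contain 5nM enzyme, 10uM Luciferin-H EGE (KM) and 50mM KPO4; compound preincubates 10 min at 37C, NADPH regeneration starts turnover for 60 min. Luminescence after detection reagent gives activity.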

Test [8] in a line: Confirmation and Secondary Assay for Modulators of Hemoglobin Beta Chain Splicing at IVS2 654 locus (AID 910).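 Note: HeLa cells stably carrying EGFP split by mutant beta-globin IVS2-654 intron; per-well total GFP intensity by laser scanning cytometry after 2-day treatment.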 Conditions: HeLa EGFP-654 splicing reporter, GFP fluorescence, 48 h; series mostly up to 46.1 µM. Put shortly:
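Readout: per-well total peak green fluorescence (488 nm ex, 500–520 nm em) from objects 5–250 µm, reflecting correct splicing of an EGFP-654 reporter. Compounds were applied for 2 days at 37 °C to overnight-plated HeLa EGFP-654 cells; controls were DMSO and 500 nM IVS2-654 PNA.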

The nature of test [9]: Confirmation and Secondary Assay for Modulators of Hemoglobin Beta Chain Splicing at IVS2 705 locus (AID 930).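 For activation: HeLa cells stably expressing the EGFP-705 splicing reporter.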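 Note: GFP fluorescence per well restored by corrected splicing of the IVS2-705 intron in EGFP.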 Note: potency is the fitted concentration of half-maximal effect. Conditions: HeLa EGFP-705 splicing reporter, GFP fluorescence, 48 h; series mostly up to 46.1 µM. Put shortly: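 Stable HeLa line with EGFP disrupted by mutant beta-globin intron 2 (705). Overnight attachment, then 2 days of compound at 37C, 5% CO2. Signal: peak GFP intensity summed over objects 5-250 µm.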

For test [10], the target named is Cytochrome P450 3A4 (Homo sapiens) (UniProt P08684). In words: qHTS Assay for Inhibitors and Substrates of Cytochrome P450 3A4 (AID 884). Note: nearly all actives have a fitted effect of over 50% in size. The note with it: recombinant CYP3A4, Luciferin-PPXE luminescence; series mostly up to 57.1 µM. Put shortly:
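20 nM human CYP3A4 with 25 uM Luciferin-PPXE (at KM) in 200 mM KPO4, preincubated 10 min with compound; NADPH regeneration started a 60 min RT reaction. Luciferin detected by luminescence, normalized to 57 uM ketoconazole as full inhibition.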

Test [11] has the same target. In words: qHTS Assay for Activators of Cytochrome P450 3A4 (AID 885). Note: nearly all actives have a fitted effect of over 65% in size. Conditions: recombinant CYP3A4, Luciferin-PPXE luminescence, 60 min; series mostly up to 57.1 µM. The method in brief: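 Signal was normalized against complete inhibition by 57 uM ketoconazole. The reaction used 20nM CYP3A4 with 25uM Luciferin-PPXE, 10-min compound preincubation and a 60-min NADPH-supported step at RT.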

Test [12] can be described thus: qHTS Assay for Identification of Small Molecule Agonists for Hypoxia Response Element Signaling Pathway (AID 914; active = well fitted activation curve with a large enough effect in the signal ratio, with a control signal flat, not every such curve was filed as active; the % refers to the signal ratio). The note with it: ME-180 (cervical carcinoma) HRE-bla reporter, beta-lactamase ratio, CoCl2, 17 h; active compounds read high. Put shortly: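 Reporter activity (beta-lactamase, CCF4 460nm/530nm ratio) in HRE-bla ME-180 cells is recorded after 17 h compound exposure with EC50 CoCl2 at 37 degrees Celsius. AC50 values come from titration data.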

A number with no mark means an inactive call. Results filed as inconclusive are left out. A call without a number means that no potency is given here. Where a structure was tested more than once in an assay, its records may differ in their call. Active and inactive are the calls of the source. Unless noted, calls come from the whole dose curve; as a rule, active = well fitted curve in the direction sought with a large enough effect; inconclusive = small, poorly fitted or top-dose-only effect, or another doubt; inactive = no such curve, though single readings can be large; an effect the other way counts as inactive or inconclusive.

Guanine nucleotide-binding protein G(i) subunit alpha-1 (Homo sapiens), sequence (P63096 whole entry, looked up): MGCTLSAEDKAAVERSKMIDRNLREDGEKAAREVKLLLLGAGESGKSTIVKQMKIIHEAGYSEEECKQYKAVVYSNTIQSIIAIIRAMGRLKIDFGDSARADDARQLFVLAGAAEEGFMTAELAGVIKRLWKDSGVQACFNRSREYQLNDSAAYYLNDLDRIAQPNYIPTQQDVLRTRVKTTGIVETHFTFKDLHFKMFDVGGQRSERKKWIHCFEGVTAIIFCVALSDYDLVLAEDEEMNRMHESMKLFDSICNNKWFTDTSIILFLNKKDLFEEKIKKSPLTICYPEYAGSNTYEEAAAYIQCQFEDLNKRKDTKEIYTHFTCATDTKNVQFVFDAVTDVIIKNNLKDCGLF
Cytochrome P450 3A4 (Homo sapiens), sequence (P08684 whole entry, looked up): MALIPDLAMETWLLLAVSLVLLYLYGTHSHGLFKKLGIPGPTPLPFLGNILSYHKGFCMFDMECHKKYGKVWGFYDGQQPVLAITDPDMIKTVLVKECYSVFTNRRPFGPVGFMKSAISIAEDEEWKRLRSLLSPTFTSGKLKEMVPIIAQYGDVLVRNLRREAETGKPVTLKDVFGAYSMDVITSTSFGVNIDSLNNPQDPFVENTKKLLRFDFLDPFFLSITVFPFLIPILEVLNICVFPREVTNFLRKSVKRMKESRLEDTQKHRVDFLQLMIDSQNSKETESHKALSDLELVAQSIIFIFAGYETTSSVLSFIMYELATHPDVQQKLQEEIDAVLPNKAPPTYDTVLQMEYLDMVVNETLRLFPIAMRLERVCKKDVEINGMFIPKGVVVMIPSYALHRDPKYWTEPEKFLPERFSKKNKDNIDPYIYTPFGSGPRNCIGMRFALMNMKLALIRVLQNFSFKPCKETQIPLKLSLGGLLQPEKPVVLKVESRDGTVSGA
Cytochrome P450 2D6 (Homo sapiens), sequence (P10635 whole entry, looked up): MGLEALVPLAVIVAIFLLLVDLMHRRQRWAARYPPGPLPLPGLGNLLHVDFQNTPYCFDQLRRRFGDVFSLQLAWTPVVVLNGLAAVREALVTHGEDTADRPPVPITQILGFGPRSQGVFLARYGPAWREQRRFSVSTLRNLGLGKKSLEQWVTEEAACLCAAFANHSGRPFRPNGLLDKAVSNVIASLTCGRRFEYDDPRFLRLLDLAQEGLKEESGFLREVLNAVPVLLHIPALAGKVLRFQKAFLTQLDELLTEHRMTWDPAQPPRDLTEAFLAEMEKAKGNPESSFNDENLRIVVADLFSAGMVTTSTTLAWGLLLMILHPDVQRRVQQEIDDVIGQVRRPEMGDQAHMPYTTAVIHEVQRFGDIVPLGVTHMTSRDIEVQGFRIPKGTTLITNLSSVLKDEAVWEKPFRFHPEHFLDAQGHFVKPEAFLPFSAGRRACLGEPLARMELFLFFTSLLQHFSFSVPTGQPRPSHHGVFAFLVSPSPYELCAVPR
Pyruvate kinase (Leishmania mexicana), sequence (Q27686 2-499 E452W): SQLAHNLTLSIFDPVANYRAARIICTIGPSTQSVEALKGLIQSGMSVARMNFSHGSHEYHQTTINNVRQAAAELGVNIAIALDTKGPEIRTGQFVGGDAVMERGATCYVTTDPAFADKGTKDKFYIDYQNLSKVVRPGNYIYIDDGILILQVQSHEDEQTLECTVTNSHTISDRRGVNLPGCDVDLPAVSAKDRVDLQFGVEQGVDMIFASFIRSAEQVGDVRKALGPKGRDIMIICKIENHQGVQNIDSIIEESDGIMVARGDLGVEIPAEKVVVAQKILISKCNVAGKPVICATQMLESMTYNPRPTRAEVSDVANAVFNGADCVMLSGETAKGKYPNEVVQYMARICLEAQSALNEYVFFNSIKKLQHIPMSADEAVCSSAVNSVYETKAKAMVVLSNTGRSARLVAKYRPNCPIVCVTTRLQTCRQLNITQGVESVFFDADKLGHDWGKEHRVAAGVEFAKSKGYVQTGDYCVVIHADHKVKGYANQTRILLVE
Muscarinic acetylcholine receptor M1 (Rattus norvegicus), sequence (P08482 whole entry, looked up): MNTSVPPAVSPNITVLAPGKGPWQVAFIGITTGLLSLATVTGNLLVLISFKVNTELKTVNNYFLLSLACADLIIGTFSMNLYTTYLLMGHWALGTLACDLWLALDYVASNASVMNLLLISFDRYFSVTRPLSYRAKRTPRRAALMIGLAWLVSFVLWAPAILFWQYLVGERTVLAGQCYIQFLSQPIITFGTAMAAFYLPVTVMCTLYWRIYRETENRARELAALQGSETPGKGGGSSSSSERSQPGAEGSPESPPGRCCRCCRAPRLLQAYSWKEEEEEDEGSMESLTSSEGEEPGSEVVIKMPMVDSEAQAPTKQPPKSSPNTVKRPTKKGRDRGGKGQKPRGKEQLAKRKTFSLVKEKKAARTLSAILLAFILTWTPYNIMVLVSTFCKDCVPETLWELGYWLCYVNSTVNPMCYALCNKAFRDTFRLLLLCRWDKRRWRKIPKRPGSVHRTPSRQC
Cytochrome P450 2C9 (Homo sapiens), sequence (P11712 whole entry, looked up): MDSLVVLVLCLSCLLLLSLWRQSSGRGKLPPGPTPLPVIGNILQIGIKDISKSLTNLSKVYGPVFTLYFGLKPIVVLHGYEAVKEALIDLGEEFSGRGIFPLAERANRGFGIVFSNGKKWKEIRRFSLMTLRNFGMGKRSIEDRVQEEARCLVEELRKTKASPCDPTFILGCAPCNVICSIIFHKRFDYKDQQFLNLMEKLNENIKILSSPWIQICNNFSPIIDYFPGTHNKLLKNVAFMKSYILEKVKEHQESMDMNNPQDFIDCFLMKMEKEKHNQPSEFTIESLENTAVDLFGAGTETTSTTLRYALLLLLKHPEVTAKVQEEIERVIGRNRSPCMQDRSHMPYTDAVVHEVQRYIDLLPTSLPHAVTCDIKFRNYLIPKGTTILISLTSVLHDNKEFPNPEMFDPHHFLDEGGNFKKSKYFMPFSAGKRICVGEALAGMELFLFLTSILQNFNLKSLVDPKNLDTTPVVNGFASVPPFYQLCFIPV
Cytochrome P450 2C19 (Homo sapiens), sequence (P33261 whole entry, looked up): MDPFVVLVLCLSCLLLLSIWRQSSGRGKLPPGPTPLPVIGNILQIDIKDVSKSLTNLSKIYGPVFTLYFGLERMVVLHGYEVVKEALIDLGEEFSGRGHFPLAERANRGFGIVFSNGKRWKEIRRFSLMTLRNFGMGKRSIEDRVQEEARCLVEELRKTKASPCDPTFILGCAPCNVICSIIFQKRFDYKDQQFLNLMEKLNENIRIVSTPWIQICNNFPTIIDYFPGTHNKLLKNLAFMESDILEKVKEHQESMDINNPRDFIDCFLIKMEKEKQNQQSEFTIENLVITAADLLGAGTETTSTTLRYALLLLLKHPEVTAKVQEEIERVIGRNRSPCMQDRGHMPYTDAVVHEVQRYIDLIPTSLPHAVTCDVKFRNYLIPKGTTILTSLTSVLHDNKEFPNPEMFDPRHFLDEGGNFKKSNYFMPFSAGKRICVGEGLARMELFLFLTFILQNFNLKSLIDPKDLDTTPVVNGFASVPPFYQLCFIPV

As to `OCc1cc(C(O)CNCCCCCCOCCCCc2ccccc2)ccc1O` (stereo unspecified), the compound was classed as inactive in test [1] and in [4]. Besides, in [2], the Potency was 10 µM (active). In addition, the Potency result in test [3] was “inactive”.
On to `Cc1cccc(Nc2cc(Cl)nc(SCC(=O)O)n2)c1C`, for which the activity change, negative = inhibition in test [5] was -10.9% [at 11.4 µM]. In [6], the Potency was 3.16 µM (active) and the activity change, negative = inhibition was 13.3% [at 11.4 µM]. In test [7], the activity, negative = inhibition is 16.3% [at 11.4 µM]. Besides, the compound was called inactive in test [8]. The Potency entry in [9] was “inactive”.
Turning to `COc1ccc(Cl)cc1C(=O)NCCc1ccc(S(=O)(=O)NC(=O)NC2CCCCC2)cc1`, the call in test [1], in test [8] and in test [4] was inactive. Moreover, the Potency entry in test [9] and in test [3] was “inactive” in each case.
Consider `CN(C)CCCN1c2ccccc2Sc2ccc(Cl)cc21`, for which the result in [1] and in test [4] was inactive. Moreover, the Potency in test [2] was 12.6 µM (active). In test [9], the Potency result was “inactive”.
With `CC(COc1ccccc1)NC(C)C(O)c1ccc(O)cc1` (stereo unspecified), the Potency entry in test [10] and in test [9] was “inactive” throughout. Also, the compound was classed as inactive in [8].
`Cc1cc2c(cc1S(N)(=O)=O)S(=O)(=O)CCC2`: the Potency result in test [5] was “inactive”.
As for `OC[C@H]1O[C@@H](O[C@@H]2[C@@H](CO)O[C@](O)(CO)[C@H]2O)[C@H](O)[C@@H](O)[C@H]1O`, the Potency result in [10] was “inactive”.
For `O=C(Oc1ccccc1C(=O)O)c1ccccc1O`, the Potency result in test [10] and in test [9] was “inactive” each time.
Consider `CSc1ccc2c(c1)C(N1CCN(C)CC1)Cc1ccccc1S2` (stereo unspecified), for which the Potency entry in test [9] was “inactive”.
Regarding `CCn1cc(C(=O)O)c(=O)c2cnc(N3CCNCC3)nc21`, the Potency result in [10] and in test [9] was “inactive” throughout.
In the case of `OCC(O)CN1CCN(c2ccccc2)CC1` (stereo unspecified), the Potency result in [10] and in [9] was “inactive” each time.
Turning to `Cc1ccc(C(C)C)cc2c(C)ccc1-2`, the Potency entry in [10] and in [9] was “inactive” in each case.
`CC(CN(C)C)CN1c2ccccc2CCc2ccccc21` (stereo unspecified): the result in [11] and in test [8] was inactive. In addition, in test [9], the Potency result was “inactive”.
Take `CCCCN1CCCC[C@H]1C(=O)Nc1c(C)cccc1C`: in test [11], the outcome was inactive. For the same compound, the Potency in test [6] was 0.501 µM (active).
On to `COc1ccc2c(c1)C(=O)N(CCc1ccc(S(=O)(=O)NC(=O)NC3CCCCC3)cc1)C(=O)C2(C)C`, for which the result in test [11] was inactive.
Consider `CN1CCOC(c2ccccc2)c2ccccc2C1` (stereo unspecified), for which the Potency entry in test [9] was “inactive”.
As to `CCC(=O)c1ccc(O)cc1`, the activation in test [12] was 5.29%.
In the case of `NCC(=O)CCC(=O)O`, the Potency entry in test [10] and in test [9] was “inactive” in each case.
Regarding `CN(C)CCN(Cc1ccccc1)c1ccccn1`, the Potency result in test [10] and in [9] was “inactive” each time.
As to `CCCCCCCCCCCCCCCCCCOCC(O)CO` (stereo unspecified), the Potency result in test [10] and in [9] was “inactive” in each case.
Turning to `Nc1ccc(S(=O)(=O)Nc2ccc(Cl)nn2)cc1`, the Potency entry in test [10] and in test [9] was “inactive” throughout.
Turning to `Cn1cc[nH]c1=S`, the result in test [8] was inactive. In addition, the Potency entry in test [9] is “inactive”.
For `CC1=C(/C=C/C(C)=C/C=C/C(C)=C/C(=O)O)C(C)(C)CCC1`, the result in test [11] was inactive.
For the compound `CSc1ccc2c(c1)N(CCC1CCCCN1C)c1ccccc1S2` (stereo unspecified), in [9], the Potency entry is “inactive”.
Turning to `CC1(C)OC(=O)NC1=O`, the Potency entry in test [10] and in test [9] was “inactive” in each case.
As for `CNCCC(Oc1ccc(C(F)(F)F)cc1)c1ccccc1` (stereo unspecified), the Potency result in test [9] is “inactive”.
Consider `CCN(CC)C(C)CN1c2ccccc2Sc2ccccc21` (stereo unspecified), for which the outcome in [11] was inactive. Besides, the Potency entry in test [9] is “inactive”.
For the compound `Nc1ccc(S(=O)(=O)NC(=O)c2ccccc2)cc1`, the Potency result in test [10] and in test [9] was “inactive” each time.
For the compound `NS(=O)(=O)c1cc2c(cc1C(F)(F)F)NC(Cc1ccccc1)NS2(=O)=O` (stereo unspecified), the Potency result in test [9] is “inactive”.
For the compound `CCN(CC)CCCC(C)Nc1c2ccc(Cl)cc2nc2ccc(OC)cc12` (stereo unspecified), the outcome in test [11] was inactive. Also, the Potency in test [9] was 7.94 µM (active).
`Cc1ncc([N+](=O)[O-])n1CC(O)CCl` (stereo unspecified): the activation in test [12] is 4.13%.
In the case of `CC(C)(C(=O)O)c1ccc(C(O)CCCN2CCC(C(O)(c3ccccc3)c3ccccc3)CC2)cc1` (stereo unspecified), the Potency entry in [9] is “inactive”.
With `CN(C)CCOC(C)(c1ccccc1)c1ccccn1` (stereo unspecified), the Potency result in [10] and in test [9] was “inactive” throughout.
`CNCC(O)c1ccc(O)c(O)c1` (stereo unspecified): in test [9], the Potency result was “inactive”.
For the compound `CC1=C(CC(=O)O)c2cc(F)ccc2/C1=C\c1ccc(S(C)=O)cc1` (stereo unspecified), the outcome in test [8] and in [4] was inactive. Also, in [9], the Potency entry is “inactive”.
For `O=C(CCCN1CCN(c2ccccn2)CC1)c1ccc(F)cc1`, the Potency entry in test [10] and in test [9] was “inactive” each time.
In the case of `CCCCN(CCCC)CCCOC(=O)c1ccc(N)cc1`, in test [11], the outcome was inactive. In addition, in [6], the Potency was 0.0063 µM (active). For the same compound, the Potency result in test [9] was “inactive”.

Source of the values: PubChem BioAssay (NCATS).
